Measured values reported in the supplement of paper PMC10338343.
± gives the standard deviation.

Tested on: MILI (PIWIL2) piRISC loaded with piRNA #1 (26 nt)
Assay: pre-steady-state target cleavage rate (min^-1); guide: piRNA #1 5'p-UGAGGUAGUAGGUUGUAUAGUAUCCA; higher = faster piRNA-guided slicing of the target
Conditions: auxiliary factor: 500 nM mouse GTSF1
Procedure, shortened: (§1)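 Cleave-'n-Seq: a transcribed, DNA-blocked target RNA library (0.1 nM) was mixed with 1 nM active affinity-purified piRISC carrying one synthetic guide, with or without 500 nM GTSF1 partner protein, in HEPES–potassium acetate buffer at 33 °C for 0–8 or 0–960 min. Uncleaved targets were sequenced and normalised to depth and to weakly complementary targets. Three trials were pooled, and k3 was capped at 0.0001 min^-1. The pre-steady-state cleavage rate came from a burst-and-steady-state fit.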

Sequence	pre-steady-state target cleavage rate
GGAGACCAUACUAUACAUCCUACUACCUCA	0.302 ± 0.025
GGAGACCAUACUAUACAACCUAGUUCCUCA	0.0546 ± 0.018
GGAGACCAUACUAUACUACGUACUACCUCA	0.0334 ± 0.0056
GGAGACCUUACUACACAACCUACUACCUCA	0.126 ± 0.017
GGAGACGAUACUAUACUACCUACUACCUCA	0.2 ± 0.013
GGAGAGCAUACUAUACAACCUACUUCCUCA	0.0809 ± 0.025
GGAGAGGAUAUUAUACAACCUACUACCUCA	0.157 ± 0.0082
GGAGACGAUUCUAUACAACCUACUACCUGA	0.167 ± 0.021
GGAGACGAAUGUAUACAACCUACUACCUCA	0.124 ± 0.011
GGAGACCUAUCUAUACAACCUACUACCGCA	0.174 ± 0.021
GGAGUGGAUACUAUACAACCUAUCUACCUCA	0.113 ± 0.0078
GGAGAGGAUACUAAACUACCUACUACCUCA	0.167 ± 0.011
GGAGACCUAUCUUUUCAACCUACUACCUCA	0.0272 ± 0.0082
GGAGACGAUACUAUACAACCUACGACCUCA	0.146 ± 0.019
GGAGUCGAAACUAUACAACCUACUACCUCA	0.18 ± 0.019
GGAGAGCAUACUAAACAACCUACUACCUCA	0.158 ± 0.015
GGAGAGGAUACUAUACGACCUACUACCUCA	0.121 ± 0.0093
GGAGACGAUACUAUACAACGAACUACCUCA	0.00414 ± 0.0015
GGAGUGGAUACUAUACAUCCUACUACGUCA	0.0364 ± 0.0082
GGAGUGGAUACUAUACAACCUACUACUCUCA	0.14 ± 0.012

Sequence	pre-steady-state target cleavage rate
GGAGACGAUACUAUUCAACCAACUACCUCA	0.00612 ± 0.0026
GGAGACGAUAGUAUACAUCCUACUACCUCA	0.232 ± 0.016
GGAGACCAUACUAUACAACCUACUACCUAA	0.139 ± 0.015
GGAGACCUAACAAUACAACCUACUACCUCA	0.0822 ± 0.019
GGAGUGGAUACUAUACUACCUACUACGUCA	0.0586 ± 0.0078
GGAGAGGAUACAAUACAACCUACUACCACA	0.146 ± 0.015
GGAGACCUAACUAUACAACCUACUAUCUCA	0.0721 ± 0.017
GGAGACCAUAGCUAUACAACCUACUACCUCA	0.121 ± 0.014
GGAGAGGAUACUAUUCAACCUUCUACCUCA	0.00949 ± 0.0023
GGAGAGGAUACUAUAGAAGCUACUACCUCA	0.0647 ± 0.0095
GGAGACGAUACUAUACAUCCUACUAGCUCA	0.173 ± 0.027
GGAGUGGAUACUAUACAACCUACUACAUCA	0.0416 ± 0.0072
GGAGACGAUACUAUACAACCUACAACCUGA	0.0121 ± 0.0074
GGAGACCAUACUAUACAACCUACCACCUCA	0.0975 ± 0.015
GGAGACCAUACUAUACAUCCUACUAGCUCA	0.152 ± 0.024
GGAGUGGAUACUAUAGCAACCUACUACCUCA	0.188 ± 0.009
GGAGAGGUUACUAUACAACCUACUUCCUCA	0.00348 ± 0.0029
GGAGACGAUACUAUACAAGCUACUAGCUCA	0.0998 ± 0.024
GGAGACCAUUACUAUACAACCUACUACCUCA	0.137 ± 0.012
GGAGACCUUACAAUACAACCUACUACCUCA	0.146 ± 0.019

Tested on: EfPiwi piRISC loaded with piRNA #1 (26 nt)
Assay: pre-steady-state target cleavage rate (min^-1); auxiliary factor: 500 nM Ephydatia muelleri Gtsf1; guide: piRNA #1 5'p-UGAGGUAGUAGGUUGUAUAGUAUCCA; MIWI and MILI are mouse PIWI proteins and EfPiwi is from a freshwater sponge; tags in brackets are library labels; higher = faster piRNA-guided slicing of the target
Conditions: not given
Procedure, shortened: as §1

Sequence	pre-steady-state target cleavage rate
GGAGACCAUACUAUACAUCCUACUACCUCA	0.00918 ± 0.0027
GGAGACCAUACUAUACAACCUAGUUCCUCA	0.00549 ± 0.0029
GGAGACCAUACUAUACUACGUACUACCUCA	0.00415 ± 0.0028
GGAGACCUUACUACACAACCUACUACCUCA	0.00432 ± 0.0039
GGAGACGAUACUAUACUACCUACUACCUCA	0.00925 ± 0.0032
GGAGAGCAUACUAUACAACCUACUUCCUCA	0.00292 ± 0.0021
GGAGAGGAUAUUAUACAACCUACUACCUCA	0.0615 ± 0.023
GGAGACGAUUCUAUACAACCUACUACCUGA	0.00463 ± 0.0026
GGAGACGAAUGUAUACAACCUACUACCUCA	0.00736 ± 0.0043
GGAGACCUAUCUAUACAACCUACUACCGCA	0.0051 ± 0.0049
GGAGUGGAUACUAUACAACCUAUCUACCUCA	0.00584 ± 0.0027
GGAGAGGAUACUAAACUACCUACUACCUCA	0.00323 ± 0.003
GGAGACCUAUCUUUUCAACCUACUACCUCA	0.00766 ± 0.0047
GGAGACGAUACUAUACAACCUACGACCUCA	0.00449 ± 0.0018
GGAGUCGAAACUAUACAACCUACUACCUCA	0.0604 ± 0.021
GGAGAGCAUACUAAACAACCUACUACCUCA	0.00417 ± 0.0033
GGAGAGGAUACUAUACGACCUACUACCUCA	0.117 ± 0.05
GGAGACGAUACUAUACAACGAACUACCUCA	0.00251 ± 0.0024
GGAGUGGAUACUAUACAUCCUACUACGUCA	0.0038 ± 0.0013
GGAGUGGAUACUAUACAACCUACUACUCUCA	0.00513 ± 0.0029

Sequence	pre-steady-state target cleavage rate
GGAGACGAUACUAUUCAACCAACUACCUCA	0.00444 ± 0.002
GGAGACGAUAGUAUACAUCCUACUACCUCA	0.00323 ± 0.0026
GGAGACCAUACUAUACAACCUACUACCUAA	0.0194 ± 0.0072
GGAGACCUAACAAUACAACCUACUACCUCA	0.00868 ± 0.0037
GGAGUGGAUACUAUACUACCUACUACGUCA	0.00245 ± 0.0017
GGAGAGGAUACAAUACAACCUACUACCACA	0.00265 ± 0.0022
GGAGACCUAACUAUACAACCUACUAUCUCA	0.0057 ± 0.003
GGAGACCAUAGCUAUACAACCUACUACCUCA	0.0108 ± 0.0051
GGAGAGGAUACUAUUCAACCUUCUACCUCA	0.0031 ± 0.0028
GGAGAGGAUACUAUAGAAGCUACUACCUCA	0.00238 ± 0.0021
GGAGACGAUACUAUACAUCCUACUAGCUCA	0.00336 ± 0.0019
GGAGUGGAUACUAUACAACCUACUACAUCA	0.00707 ± 0.0031
GGAGACGAUACUAUACAACCUACAACCUGA	0.00441 ± 0.0022
GGAGACCAUACUAUACAACCUACCACCUCA	0.00474 ± 0.0033
GGAGACCAUACUAUACAUCCUACUAGCUCA	0.00265 ± 0.0024
GGAGUGGAUACUAUAGCAACCUACUACCUCA	0.0919 ± 0.034
GGAGAGGUUACUAUACAACCUACUUCCUCA	0.0033 ± 0.002
GGAGACGAUACUAUACAAGCUACUAGCUCA	0.00375 ± 0.0019
GGAGACCAUUACUAUACAACCUACUACCUCA	0.148 ± 0.044
GGAGACCUUACAAUACAACCUACUACCUCA	0.0117 ± 0.0048
